The list is not random: actives were taken first. Their share in the collection is about 17%.
TGFb SMAD3 inh: inhibitors of TGF-b signaling. 410,000 compounds, 1.2% hits. HepG2 CAGA-GFP TGF-b/SMAD3 reporter, GFP fluorescence, 18 h; TGF-beta stimulated, 500 pg/mL final. Potency, µM (top dose mostly 46.1 µM), usual class: inhibitors. AID 588855; note: nearly all actives have a fitted effect of over 65% in size
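HEPG2 CAGA-GFP, 1000 cells/well; 2 h settle, 37 C; cpd via pin tool; TGF-b 500 pg/mL final; 18 h, 37 C; GFP imaging ex488/em500-530; %Activity normalised to -TGF-b and +DMSO controls; CRC fit, curve class.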
DT40 TDP1 CPT: growth inhibition of DT40 Tdp1-/-;hTDP1 cells with camptothecin (screen for TDP1 inhibitors); Potency, µM (top dose mostly 46.2 µM), usual class: inhibitors; 420,000 compounds, 12% hits; chicken DT40 Tdp1-/-;hTDP1 cells + 20 nM CPT, ATP luminescence, 48 h; note: nearly all actives have a fitted effect of over 55% in size
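Chicken DT40 Tdp1-/- cells complemented with human TDP1, 400 cells/well, exposed to compounds plus 20 nM camptothecin for at least 48 h at 37 C; viability read as ATP content by CellTiter-Glo luminescence.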
HepG2 viability: kills HepG2 cells in TGF-b inhibitor counter-screen | HepG2 CAGA-GFP viability, ATP luminescence, 18 h | Potency, µM (highest dose often 46.1 µM), actives largely listed as cytotoxic | 410,000 compounds, 0.76% hits
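HepG2 CAGA-GFP cells (1000/well, DMEM with 1% FBS) received compound, then TGF-beta at 500 pg/mL final, and were incubated 18 hours at 37 degrees C. Viability was read by CellTiter-Glo luminescence. Media-only wells were set as complete cell-killing and DMSO as no toxicity.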
DT40 TDP1 no CPT: qHTS for Inhibitors of human tyrosyl-DNA phosphodiesterase 1 (TDP1): qHTS in cells in absence of CPT; DT40 Tdp1-/- hTDP1 cells, no CPT, ATP luminescence, 48 h; Potency, µM (top dose mostly 46.2 µM), hits mostly inhibitors; 420,000 compounds, 15% hits; note: nearly all actives have a fitted effect of over 55% in size
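Chicken DT40 Tdp1-/- cells stably complemented with human TDP1 were seeded at 400 cells/well with DMSO in place of 20 nM camptothecin. After compound pinning, cells grew at least 48 hr at 37 °C; viability read by CellTiter-Glo luminescence.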
ATXN2 expr inh: inhibitors of ATXN2 expression. HEK-293 ATXN2-luciferase reporter, luminescence, 24 h. Potency, µM (doses to about 57 µM), hits mostly inhibitors. 360,000 compounds, 0.72% hits; note: nearly all actives have a fitted effect of over 55% in size
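qHTS (up to 57 uM final) was run with 24 h compound exposure of reporter cells at 37 °C. Each well was multiplexed: SteadyGlo luminescence measured ATXN2-luciferase expression after a fluorogenic Gly-Phe-AFC viability readout (25 uM final).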
S2 tox: viability counter-screen for ATXN expression inhibitors; S2 cells (HEK-293 line with an ATXN2-luciferase reporter) viability, CellTiter-Fluor protease fluorescence, 24 h; Potency, µM (highest dose often 56.7 µM), most hits filed as cytotoxic; 400,000 compounds, 0.49% hits; AID 651635; note: nearly all actives have a fitted effect of over 40% in size
Hits are given with their value; - = inactive; ? = inconclusive; . = not tested or not shown; ! = repeats disagree; [ ] = remark or other dose. Calls come from the whole dose curve; as a rule, active = well fitted curve in the direction sought with a large enough effect; inconclusive = small, poorly fitted or top-dose-only effect, or another doubt; inactive = no such curve, though single readings can be large; an effect the other way counts as inactive or inconclusive.

SMILES	TGFb SMAD3 inh	DT40 TDP1 CPT	HepG2 viability	DT40 TDP1 no CPT	ATXN2 expr inh	S2 tox
CCCCn1c(N)c(N(CCOC)C(=O)CC(NC(=O)c2ccccc2Cl)c2ccccc2)c(=O)[nH]c1=O (stereo not given)	-	-	-	-	-	-
COc1ccc(CCNC(=O)c2ccc(Cn3c(=O)c4ccccc4n(Cc4cccc(Cl)c4)c3=O)cc2)cc1OC	?	20.6µM	-	10.3µM	-	?
COc1cc(OC)c2c(c1C(CCN1CCOCC1)c1ccc(N(C)C)cc1)OC(=O)CC2c1ccc(N(C)C)cc1 (stereo not given)	-	16µM	-	?	-	?
CCOCCn1c(-c2ccc(OC)cc2)nc2ccccc21	-	?	-	?	-	-
CN(C)c1ccc(C2C=C(c3ccc(Cl)cc3OC(F)F)Nc3ncnn32)cc1 (stereo not given)	-	9.2µM	-	18µM	-	-
OC(c1ccc(F)cc1)c1nc(-c2cnc3ccccc3c2)cs1 (stereo not given)	-	18µM	-	?	-	-
Cc1ccc(-c2nn(CC(=O)Nc3cccc(C(F)(F)F)c3)c(=O)c3ccccc23)cc1	-	?	-	?	-	-
C=C1C2CC[C@@]3(C)C(c4ccoc4)OC(=O)C[C@@]13OC1CC(=O)C(C)(C)C(CC(=O)OC)[C@]12C (stereo not given in full)	.	-	.	-	.	.
CCn1c(SC(C)C(=O)NCc2ccco2)nnc1-c1ccccc1 (stereo not given)	-	-	-	-	.	.
c1cnc2[nH]ccc2c1	-	-	-	-	.	.
NC(=O)CSc1cn(Cc2cccc(F)c2)c2ccccc12	-	13µM	-	?	-	-
COc1ccccc1OCC(=O)Nc1nonc1NC(=O)COc1ccccc1OC	-	-	-	-	-	-
CC(=O)c1c[nH]c(C(=O)NC2CCCCCC2)c1	-	-	-	-	-	-
O=C1OCC2=C1C(c1ccccc1)CC(=O)N2c1ccccc1 (stereo not given)	-	-	-	-	-[11.3 µM]	-
COc1cc(-c2cccs2)cc(=O)c2c(C)oc(C)c12	-	13µM	-	23µM	-	-
O=C(NCC(c1ccc2c(c1)OCO2)N1CCN(c2ccccc2F)CC1)c1ccccc1F (stereo not given)	10µM	12µM	-	15µM	-	?
O=C(Nc1ccccc1)c1cc(-c2ccccc2Cl)no1	-	16µM	-	16µM	-	-
Cc1cc(N2CCN(Cc3nc(-c4ccc(Cl)cc4)oc3C)CC2)cc(C)n1	?	12µM	-	18µM	?	-
Cc1ccc(NCc2nnc(SCC(=O)c3ccccc3)n2Cc2ccco2)c(C)c1	-	?	-	16.4µM	-	-
O=[N+]([O-])c1ccc2nc(-c3ccccc3)n(OCc3ccc(Cl)cc3)c2c1	-	14.6µM	-	9.2µM	-	-
Nc1ccc(C(=O)N/N=C/c2cn(Cc3cccc(F)c3)c3ccccc23)cc1	1.26µM	?	-	?	-	-
Cc1ccc(NC(=O)c2nc[nH]c2C(=O)N[C@@H](C)c2ccccc2)cc1	?	?	-	?	?	?
Cc1cc(C)n2c(NC3CCCCC3)c(-c3ccc(F)cc3)nc2n1	.	?	.	?	-	-
Cc1cc(C)c(S(=O)(=O)N2CCN(c3ccccc3)CC2)c(C)c1	?	?	-	?	-	-
CN(C)S(=O)(=O)N(CC(=O)NCCSc1ccccc1)c1ccccc1	-	?	-	?	-	-
SMILES	TGFb SMAD3 inh	DT40 TDP1 CPT	HepG2 viability	DT40 TDP1 no CPT	ATXN2 expr inh	S2 tox
CCCn1c(SCC(=O)N2CCc3ccccc3C2)nc(O)cc1=O	-	-	-	-	-	-
Cc1ccc(OCCCn2c(C3CC(=O)N(c4cccc(Cl)c4)C3)nc3ccccc32)c(C)c1 (stereo not given)	-	-	-	9.2µM	-	-
O=C(N/N=C/c1cccc2ccccc12)c1cccc(F)c1	-	-	-	-	-	-
Cc1cc(C)nc(NC(=NCCc2c[nH]c3ccccc23)NC(=O)c2ccco2)n1	?	20.6µM	-	10.3µM	-	?
CCC(=O)Nc1ccc(S(=O)(=O)N2CCCCC2)cc1OC	-	-	-	-	-	-
CC1CCCC(NC(=O)C2CCCN2S(=O)(=O)c2cccc3nsnc23)C1C (stereo not given)	-	?	-	15µM	-	-
COc1ccc(NC(=O)c2sc3nc4c(cc3c2N)CCCCCC4)cc1OC	-	?	-	?	-	-
CC#CC[N+](C)(CC#CC)CC(=O)c1ccccc1	-	-	-	?	.	-
COc1ccc2[nH]c(=O)c(CN(C(=O)c3cccnc3)c3ccc(C)cc3C)cc2c1	-	?	-	?	-	-
Cc1ncc(CN2CCCC(C(=O)Nc3ccc(-c4cccc(F)c4)cc3)C2)n1C (stereo not given)	?	23µM	-	?	?	-
CC(C)(Oc1ccc(Cl)cc1)C(=O)Nc1ccc(S(=O)(=O)Nc2ncccn2)cc1	-	-	-	-	-	-
CC=CC1=C(C(=O)O)N2C(=O)[C@H](NC(=O)[C@H](N)c3ccc(O)cc3)[C@@H]2SC1	.	.	.	.	-	.
Cc1onc(-c2c(F)cccc2Cl)c1C(=O)Nc1ccccc1N1CCOCC1	-	?	-	23.1µM	-	-
O=C(O)c1cccc2c1C(=O)c1ccc(-c3ccc(Cl)c(C(F)(F)F)c3)cc1S2(=O)=O	-	-	-	-	-	-
CCn1c(C(=O)NCc2ccc(C)cc2)cc2sc(Cl)cc21	.	?	-	?	.	.
CCOC(=O)c1scc(-c2ccccc2)c1S(=O)(=O)N1CCN(c2ccc(Cl)cc2)CC1	-	?	-	13µM	-	-
CC(C)CCn1c(Oc2ccc(Cl)cc2)nc2c1c(=O)n(C)c(=O)n2C	-	?	-	?	-	-
CCOc1ccc(-c2nc(C#N)c(NCc3ccco3)o2)cc1	-	20.6µM	-	?	-	-
N#CC1=C(N)C(C#N)(C#N)C(c2ccc[nH]2)C2CCCC=C12 (stereo not given)	-	?	-	?	-	-
Cc1ncc(CN2CCCC(C(=O)Nc3ccc(-c4ccco4)cc3)C2)cn1 (stereo not given)	-	-	-	-	.	-

High-throughput results as filed in PubChem.
